Laboratory results reported in PubChem BioAssay AID1159580 (chemical genetic matrix, 2015).
Among all 5,500 compounds or so, about 2,000 (36%) were called active. Roughly 18% stayed inconclusive and do not appear here. No stated cut-off is given here; in the data, active means normalized growth mostly below about 0.91 (no sharp cut-off); inconclusive means no clear call, values can overlap the other calls; inactive means mostly above about 0.92. Some of the results follow.

Experiment: chemical genetic growth profiling, strain panel (AID 1159580);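 further: tested at 20 µM; growth read once vehicle control cultures reached saturation at 30 °C; 1 = growth at the plate median or of vehicle wells; lower values mean less growth of the strain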
Settings: S. cerevisiae deletion strains, growth OD

Measured: normalized growth

O=c1ccc2cc(OC3OC(CO)C(O)C(O)C3O)c(O)cc2o1 (stereo not drawn)
inactive: locus YAL021C, strain ccr4, hits give low values 0.959 | locus YAL026C, strain drs2, hits give low values 1 | locus YAL030W, strain snc1, hits give low values 0.986 | locus YBL061C, strain skt5, hits give low values 1 | locus YBR009C, strain hhf1, hits give low values 0.995 | locus YBR023C, strain chs3, hits give low values 0.992 | locus YBR171W, strain sec66, hits give low values 1 | locus YBR231C, strain swc5, hits give low values 1.03 | locus YBR279W, strain paf1, hits give low values 0.998 | locus YCL011C, strain gbp2, hits give low values 0.974 | locus YCL016C, strain dcc1, hits give low values 0.979 | locus YCL069W, strain vba3, hits give low values 0.983 | locus YCR088W, strain abp1, hits give low values 0.985 | locus YDL005C, strain med2, hits give low values 0.989 | locus YDL040C, strain nat1, hits give low values 0.991 | locus YDR001C, strain nth1, hits give low values 0.972 | locus YDR069C, strain doa4, hits give low values 0.998 | locus YDR137W, strain rgp1, hits give low values 0.976 | locus YDR159W, strain sac3, hits give low values 1.06 | locus YDR195W, strain ref2 0.973 | locus YDR297W, strain sur2, hits give low values 0.995 | locus YDR334W, strain swr1, hits give low values 0.991 | locus YDR335W, strain msn5, hits give low values 0.991 | locus YDR392W, strain spt3, hits give low values 0.927 | locus YEL003W, strain gim4, hits give low values 1 | locus YEL037C, strain rad23, hits give low values 0.986 | locus YEL061C, strain CIN8 (second series), hits give low values 0.984 | locus YER015W, strain faa2, hits give low values 1 | locus YER016W, strain bim1, hits give low values 0.993 | locus YER111C, strain swi4, hits give low values 1.01 | locus YER155C, strain BEM2 (second series), hits give low values 1.07 | locus YFR010W, strain ubp6, hits give low values 0.997 | locus YGL167C, strain pmr1, hits give low values 0.989 | locus YGL173C, strain kem1, hits give low values 0.998 | locus YGL227W, strain vid30, hits give low values 0.989 | locus YGL240W, strain doc1, hits give low values 1.04 | locus YGL253W, strain hxk2, hits give low values 0.996 | locus YHR013C, strain ard1, hits give low values 0.992 | locus YHR027C, strain rpn1, hits give low values 0.977 | locus YHR030C, strain SLT2, hits give low values 0.985 | locus YHR079C, strain IRE1, hits give low values 0.969 | locus YHR142W, strain chs7, hits give low values 0.959 | locus YJL092W, strain hpr5, hits give low values 0.981 | locus YJL095W, strain BCK1 (second series), hits give low values 0.995 | locus YJL095W, strain BCK1, hits give low values 0.968 | locus YJL115W, strain asf1, hits give low values 0.973 | locus YJL129C, strain trk1, hits give low values 1 | locus YJL154C, strain vps35, hits give low values 0.981 | locus YJL164C, strain tpk1, hits give low values 0.947 | locus YJL166W, strain qcr8, hits give low values 1 | locus YJR066W, strain TOR1, hits give low values 0.919 | locus YKL160W, strain elf1, hits give low values 0.966 | locus YKR026C, strain gcn3, hits give low values 1 | locus YKR091W, strain srl3, hits give low values 0.989 | locus YLL001W, strain dnm1, hits give low values 0.993 | locus YLL026W, hits give low values 0.988 | locus YLL041C, strain sdh2, hits give low values 0.983 | locus YLR027C, strain aat2, hits give low values 1.01 | locus YLR113W, strain HOG1, hits give low values 0.973 | locus YLR221C, strain rsa3, hits give low values 1.04 | locus YLR258W, strain gsy2, hits give low values 0.972 | locus YLR262C, strain YPT6 (second series), hits give low values 0.98 | locus YLR320W, strain mms22, hits give low values 1.04 | locus YLR342W, strain FKS1, hits give low values 0.995 | locus YLR357W, strain rsc2, hits give low values 1 | locus YLR370C, strain arc18, hits give low values 1.02 | locus YLR384C, strain iki3, hits give low values 1.01 | locus YML120C, strain ndi1, hits give low values 0.988 | locus YMR058W, strain fet3, hits give low values 1 | locus YMR125W, strain sto1, hits give low values 0.92 | locus YMR129W, hits give low values 0.993 | locus YMR205C, strain PFK2, hits give low values 0.969 | locus YMR231W, strain pep5, hits give low values 1 | locus YNL071W, strain lat1, hits give low values 0.988 | locus YNL183C, strain NPR1, hits give low values 0.897 | locus YNL209W, strain ssb2, hits give low values 0.99 | locus YNL248C, strain rpa49, hits give low values 1.04 | locus YNL322C, strain KRE1 (second series), hits give low values 1.01 | locus YNR049C, strain mso1, hits give low values 0.982 | locus YOR001W, strain rrp6, hits give low values 1.02 | locus YOR070C, strain gyp1, hits give low values 0.998 | locus YOR080W, strain dia2, hits give low values 1.01 | locus YOR083W, strain WHI5, hits give low values 0.964 | locus YOR106W, strain vam3, hits give low values 0.939 | locus YOR231W, strain MKK1, hits give low values 0.973 | locus YOR265W, strain rbl2, hits give low values 1 | locus YOR270C, strain vph1, hits give low values 1.03 | locus YOR290C, strain snf2, hits give low values 0.919 | locus YPL051W, strain arl3, hits give low values 1.02 | locus YPL078C, strain atp4, hits give low values 0.935 | locus YPL106C, strain sse1, hits give low values 1.01 | locus YPL240C, strain hsp82, hits give low values 0.998 | locus YPL256C, strain CLN2, hits give low values 0.956
